For assay [1], the target named is Nuclear receptor subfamily 1 group I member 3 (Homo sapiens) (UniProt Q14994). Put plainly: ATG_CAR_TRANS: Attagene TRANS-FACTORIAL HepG2 Assay for human Constitutive Androstane Receptor (CAR) (AID 2282969).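 Further: activators raise reporter mRNA above DMSO so AC50 marks induction.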 To be noted: HepG2 Attagene TRANS-FACTORIAL CAR reporter. The method in brief:
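Readout is reporter mRNA induction, quantified by fluorescent primer extension and capillary electrophoresis after RT-PCR. Cells were HepG2 transiently carrying chimeric NR-Gal4 constructs with GAL4-UAS reporters, treated for 24 h; activity scored upward from DMSO.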

The target in assay [2] is Estrogen receptor (Homo sapiens) (UniProt P03372). Put plainly: ATG_ERa_TRANS: Attagene TRANS-FACTORIAL HepG2 Assay for human Estrogen Receptor alpha (ERa) (AID 2282970). To be noted: HepG2 Attagene TRANS ERa GAL4 reporter, mRNA. Put shortly: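 HepG2 cells transiently transfected with multiplexed GAL4-UAS reporter units; ERa activity read via exogenous chimeric NR-Gal4 protein. After 24 hour compound exposure, reporter mRNA measured by RT-PCR with 6-FAM labelling and capillary electrophoresis; gain-of-signal fitted relative to DMSO.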

For assay [3], the target named is Steroid hormone receptor ERR1 (Homo sapiens) (UniProt P11474). Put plainly: ATG_ERRa_TRANS: Attagene TRANS-FACTORIAL HepG2 Assay for human Estrogen-Related Receptor alpha (ERRa) (AID 2282971). To be noted: HepG2 Attagene TRANS reporter, ERRa transactivation. The method in brief: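 HepG2 cells transiently transfected with multiplexed GAL4-UAS reporter units reading chimeric ERRa-Gal4 activity; 24 h compound exposure. Reporter mRNA measured by RT-PCR, 6-FAM labelling, HpaI digest and capillary electrophoresis; gain of signal fitted versus DMSO baseline.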

Assay [4] deals with X-box-binding protein 1 (Homo sapiens) (UniProt P17861). Put plainly: ATG_Xbp1_CIS: Attagene CIS-FACTORIAL HepG2 Assay for human X-box Binding Protein 1 (XBP1) (AID 2282972; active means hit-call score of the fitted dose curve at least 0.9, where 1 is the maximum; inactive means score below 0.9). To be noted: HepG2 XBP1 cis-element reporter, Attagene multiplex; actives raise or lower the signal. Put shortly: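 HepG2 cells transiently transfected with multiple cis-element reporter units report endogenous TF activity; 24 h exposure, then reporter mRNA measured by RT-PCR, 6-FAM labelling, HpaI digestion and capillary electrophoresis. Bidirectional fitting versus DMSO.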

Assay [5] can be described thus: ATG_M_19_TRANS: Attagene TRANS-FACTORIAL HepG2 Assay for M19 Transcription Factor (Internal Marker) (AID 2282974). To be noted: HepG2 Attagene TRANS-FACTORIAL M19 internal marker reporter. The method in brief:
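Fluorescence of 6-FAM-labelled reporter cDNA fragments, separated by capillary electrophoresis, served as the readout. These derived from HepG2 cells carrying transfected GAL4-UAS reporter units after 24 h dosing, with DMSO as negative control.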

The target of assay [6] is Estrogen-related receptor gamma (Homo sapiens) (UniProt P62508). Put plainly: ATG_ERRg_TRANS: Attagene TRANS-FACTORIAL HepG2 Assay for human Estrogen-Related Receptor gamma (ERRg) (AID 2282977).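 Further: hits increase reporter signal over DMSO so potencies reflect activators.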 To be noted: HepG2 Attagene TRANS reporter, ERRg transactivation. Put shortly: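 HepG2 cells transiently transfected with multiplexed GAL4-UAS reporter units driven by chimeric NR-Gal4 proteins; 24 h exposure. Reporter mRNA quantified by RT-PCR, fluorescent labelling, HpaI digestion and capillary electrophoresis; gain of signal vs DMSO.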

Assay [7] addresses Bile acid receptor (Homo sapiens) (UniProt Q96RI1). Put plainly: ATG_FXR_TRANS: Attagene TRANS-FACTORIAL HepG2 Assay for Farnesoid X Receptor (FXR) (AID 2282979).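 Further: hits raise reporter mRNA above DMSO so AC50 marks FXR activation.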 To be noted: HepG2 Attagene TRANS FXR-GAL4 reporter transcription. Put shortly: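 HepG2 cells transiently transfected with reporter constructs in which a chimeric FXR-GAL4 protein drives a GAL4-UAS reporter; 24 h compound exposure. Reporter mRNA measured by RT-PCR, FAM labelling, HpaI digestion and capillary electrophoresis; gain-of-signal versus DMSO.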

Assay [8] addresses Oxysterols receptor LXR-alpha (Homo sapiens) (UniProt Q13133). Put plainly: ATG_LXRa_TRANS: Attagene TRANS-FACTORIAL HepG2 Assay for human Liver X Receptor alpha (LXRa) (AID 2282980). To be noted: HepG2 Attagene TRANS reporter, LXRa transactivation. The method in brief: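 HepG2 cells were transiently transfected with multiplexed reporter units driven by chimeric LXRa–GAL4 fusion proteins, then dosed for 24 h. Reporter mRNA was quantified by RT-PCR, fluorescent labelling and capillary electrophoresis; gain of signal fitted against DMSO baseline.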

Assay [9] has as its target Hepatocyte nuclear factor 4-alpha (Homo sapiens) (UniProt P41235). Put plainly: ATG_HNF4a_TRANS: Attagene TRANS-FACTORIAL HepG2 Assay for human Hepatocyte Nuclear Factor 4 alpha (HNF4a) (AID 2282982). To be noted: HepG2 HNF4a transactivation reporter, mRNA readout. The method in brief: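 Readout is fluorescent reporter-transcript fragments resolved by capillary electrophoresis after RT-PCR from HepG2 cells dosed for 24 h. Cells carried transfected GAL4-UAS reporter constructs measuring exogenous NR-GAL4 chimera activity; DMSO served as baseline.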

Assay [10] addresses Transcriptional activator Myb (Homo sapiens) (UniProt P10242). Put plainly: ATG_Myb_CIS: Attagene CIS-FACTORIAL HepG2 Assay for human Myeloblastosis (Myb) Proto-Oncogene Transcription Factor (AID 2282986; active means hit-call score of the fitted dose curve at least 0.9, where 1 is the maximum; inactive means score below 0.9). To be noted: HepG2 Attagene CIS-FACTORIAL Myb reporter transcription; actives raise or lower the signal. Put shortly: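 Reporter transcript levels, quantified by fluorescent RT-PCR and capillary electrophoresis, serve as the read-out. Transfected HepG2 cells carrying cis-promoter reporter units are dosed for 24 hours, and curves are fitted bidirectionally against DMSO controls.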

Assay [11] has as its target Nuclear respiratory factor 1 (Homo sapiens) (UniProt Q16656). Put plainly: ATG_NRF1_CIS: Attagene CIS-FACTORIAL HepG2 Assay for human Nuclear Respiratory Factor 1 (NRF1) Orphan Gene (AID 2282987; active means hit-call score of the fitted dose curve at least 0.9, where 1 is the maximum; inactive means score below 0.9). To be noted: HepG2 NRF1 cis-element reporter, Attagene multiplex; actives raise or lower the signal. Put shortly:
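Multiplexed cis-reporter assay, HepG2 cells, 24 h treatment. Total RNA → oligo(dT) RT → PCR with reporter-specific primers → 6-FAM primer extension → HpaI cut → CE. Bidirectional fit vs DMSO.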

Assay [12] in a line: ATG_NFI_CIS: Attagene CIS-FACTORIAL HepG2 Assay for human Nuclear Factor I (NFI) (AID 2282989; active means hit-call score of the fitted dose curve at least 0.9, where 1 is the maximum; inactive means score below 0.9). To be noted: HepG2 cis-regulatory reporter, NFI response element transcription; actives raise or lower the signal. The method in brief:
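Reporter transcripts were measured by RT-PCR with fluorescent primer extension and capillary electrophoresis 24 h post-treatment. HepG2 cells carried transiently transfected cis-regulated reporter constructs reporting endogenous factor activity; gain or loss fitted against DMSO baseline.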

Assay [13] addresses Myc proto-oncogene protein (Homo sapiens) (UniProt P01106). Put plainly: ATG_Myc_CIS: Attagene CIS-FACTORIAL HepG2 Assay for human Myelocytomatosis (Myc) Proto-Oncogene Transcription Factor (AID 2282990; active means hit-call score of the fitted dose curve at least 0.9, where 1 is the maximum; inactive means score below 0.9). To be noted: HepG2, Attagene cis-reporter transcription factor activity; actives raise or lower the signal. Put shortly:
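HepG2, transient MRTU transfection (cis promoters, endogenous TFs); 24 h dosing; TriZol RNA → oligo(dT) RT → PCR → 6-FAM primer extension → HpaI cut → CE. Bidirectional fit vs DMSO.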

The nature of assay [14]: ATG_M_06_TRANS: Attagene TRANS-FACTORIAL HepG2 Assay for M06 Transcription Factor (Internal Marker) (AID 2282983). To be noted: HepG2 Attagene TRANS M06 internal marker reporter. The method in brief: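 HepG2 cells transiently transfected with multiplexed GAL4-UAS reporter transcription units; after 24 h compound exposure, reporter mRNA measured by RT-PCR, FAM-labelled primer extension, HpaI digestion and capillary electrophoresis. Gain-of-signal fitted versus DMSO baseline; background control readout.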

A short description of assay [15]: ATG_M_32_TRANS: Attagene TRANS-FACTORIAL HepG2 Assay for M32 Transcription Factor (Internal Marker) (AID 2282984). To be noted: HepG2 Attagene TRANS M32 internal marker reporter. Put shortly:
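Measures reporter mRNA induction in human HepG2 liver cells after 24 h chemical treatment. Transcripts from transiently transfected GAL4-UAS reporter units are amplified, fluorescently labelled and sized by capillary electrophoresis; gain of signal relative to DMSO.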

Assay [16] in a line: ATG_GAL4_TRANS: Attagene TRANS-FACTORIAL HepG2 Assay for GAL4 (Internal Marker) (AID 2282976). To be noted: HepG2 Attagene TRANS GAL4 internal marker reporter. The method in brief:
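HepG2 cells transiently transfected with multiplexed GAL4-UAS reporter constructs were dosed for 24 h. Reporter mRNA was measured by RT-PCR, 6-FAM primer extension, HpaI digestion and capillary electrophoresis, and gain of signal was fitted relative to DMSO.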

Assay [17] has as its target Androgen receptor (Homo sapiens) (UniProt P10275). Put plainly: ATG_AR_TRANS: Attagene TRANS-FACTORIAL HepG2 Assay for human Androgen Receptor (AR) (AID 2282973). To be noted: HepG2 Attagene TRANS-FACTORIAL AR reporter transcription. The method in brief:
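HepG2 cells transiently transfected with multiplexed GAL4-UAS reporter units and chimeric NR-Gal4 fusion; 24 h compound exposure. Reporter mRNA measured by RT-PCR, 6-FAM labelling, HpaI digestion and capillary electrophoresis; gain-of-signal fitted relative to DMSO baseline.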

Assay [18] deals with Oxysterols receptor LXR-beta (Homo sapiens) (UniProt P55055). Put plainly: ATG_LXRb_TRANS: Attagene TRANS-FACTORIAL HepG2 Assay for human Liver X Receptor beta (LXRb) (AID 2282981). To be noted: HepG2 Attagene TRANS GAL4-LXRb reporter, mRNA. Put shortly:
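Transient transfection HepG2 (multiplexed RTUs, GAL4-UAS); NR-Gal4 chimera; 24 h exposure; RNA → RT-PCR → 6-FAM primer extension → HpaI → CE; increase vs DMSO.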

In assay [19] the target is Glucocorticoid receptor (Homo sapiens) (UniProt P04150). Put plainly: ATG_GR_TRANS: Attagene TRANS-FACTORIAL HepG2 Assay for human Glucocorticoid Receptor (GR) (AID 2282978).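 Further: activators score as hits since higher reporter transcript over DMSO is fitted.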 To be noted: HepG2 Attagene TRANS GR reporter, mRNA transcription. The method in brief: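 Fluorescent capillary-electrophoresis quantitation of reporter mRNA is the readout, taken 24 h after dosing human HepG2 cells carrying transiently transfected GAL4-UAS reporter units activated by chimeric NR-GAL4 fusions; activity scored as induction over DMSO.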

Records with an inconclusive call do not appear. Calls of active or inactive are those of the source. How the source made its calls, unless noted: active means hit-call score of the fitted dose curve at least 0.9, where 1 is the maximum; inconclusive means response in the unintended direction; inactive means score below 0.9.

Sequence of Nuclear receptor subfamily 1 group I member 3 (Homo sapiens) (Q14994 whole entry, looked up, the tested form may be a part): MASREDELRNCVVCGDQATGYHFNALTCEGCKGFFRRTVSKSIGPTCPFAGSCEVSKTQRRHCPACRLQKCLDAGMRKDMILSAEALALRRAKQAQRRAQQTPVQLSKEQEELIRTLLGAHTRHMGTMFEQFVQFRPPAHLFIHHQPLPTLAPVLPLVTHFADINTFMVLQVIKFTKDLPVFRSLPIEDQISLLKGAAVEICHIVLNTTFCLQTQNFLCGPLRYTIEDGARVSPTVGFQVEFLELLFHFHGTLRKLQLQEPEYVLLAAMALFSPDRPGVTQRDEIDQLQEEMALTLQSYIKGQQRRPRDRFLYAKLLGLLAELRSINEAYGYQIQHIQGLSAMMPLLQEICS
Sequence of Myc proto-oncogene protein (Homo sapiens) (P01106 whole entry, looked up): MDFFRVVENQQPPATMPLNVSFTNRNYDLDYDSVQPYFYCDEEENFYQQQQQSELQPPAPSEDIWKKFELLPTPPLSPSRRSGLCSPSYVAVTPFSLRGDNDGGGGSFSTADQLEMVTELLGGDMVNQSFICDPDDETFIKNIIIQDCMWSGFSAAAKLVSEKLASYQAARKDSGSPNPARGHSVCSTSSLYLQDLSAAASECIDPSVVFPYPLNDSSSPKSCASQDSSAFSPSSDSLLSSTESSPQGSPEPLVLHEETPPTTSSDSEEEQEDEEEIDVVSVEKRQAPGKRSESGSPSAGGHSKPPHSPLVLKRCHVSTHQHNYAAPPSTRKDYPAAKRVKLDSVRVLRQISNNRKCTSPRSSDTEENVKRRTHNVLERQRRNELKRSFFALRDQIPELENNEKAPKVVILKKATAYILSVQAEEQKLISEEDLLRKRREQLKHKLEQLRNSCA
Sequence of Oxysterols receptor LXR-alpha (Homo sapiens) (Q13133 whole entry, looked up, the tested form may be a part): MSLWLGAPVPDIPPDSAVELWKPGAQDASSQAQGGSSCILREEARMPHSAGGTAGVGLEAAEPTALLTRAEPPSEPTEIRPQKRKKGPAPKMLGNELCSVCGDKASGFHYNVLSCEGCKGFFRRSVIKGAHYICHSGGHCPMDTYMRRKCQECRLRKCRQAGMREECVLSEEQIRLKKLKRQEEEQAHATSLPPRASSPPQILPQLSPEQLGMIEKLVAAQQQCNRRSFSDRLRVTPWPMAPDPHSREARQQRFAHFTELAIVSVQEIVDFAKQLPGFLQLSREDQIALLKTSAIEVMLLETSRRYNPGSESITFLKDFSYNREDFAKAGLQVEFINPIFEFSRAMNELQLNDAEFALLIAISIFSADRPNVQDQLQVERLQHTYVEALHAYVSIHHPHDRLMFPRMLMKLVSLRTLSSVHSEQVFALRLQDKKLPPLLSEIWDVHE
Sequence of Estrogen receptor (Homo sapiens) (P03372 whole entry, looked up, the tested form may be a part): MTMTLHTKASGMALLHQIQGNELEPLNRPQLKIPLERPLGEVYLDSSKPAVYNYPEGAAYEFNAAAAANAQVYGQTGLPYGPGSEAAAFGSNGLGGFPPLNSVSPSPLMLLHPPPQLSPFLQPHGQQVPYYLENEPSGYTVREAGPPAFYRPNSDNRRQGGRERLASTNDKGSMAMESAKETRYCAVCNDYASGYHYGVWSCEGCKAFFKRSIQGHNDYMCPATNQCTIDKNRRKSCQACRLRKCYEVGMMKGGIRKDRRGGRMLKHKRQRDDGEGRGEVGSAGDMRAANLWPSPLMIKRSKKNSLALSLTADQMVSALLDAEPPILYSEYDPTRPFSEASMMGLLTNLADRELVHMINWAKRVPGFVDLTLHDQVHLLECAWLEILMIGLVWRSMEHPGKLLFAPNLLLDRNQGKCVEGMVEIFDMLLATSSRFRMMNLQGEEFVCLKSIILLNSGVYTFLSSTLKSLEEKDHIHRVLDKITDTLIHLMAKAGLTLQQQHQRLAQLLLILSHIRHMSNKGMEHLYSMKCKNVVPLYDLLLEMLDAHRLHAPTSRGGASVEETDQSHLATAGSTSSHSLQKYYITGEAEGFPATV
Sequence of Estrogen-related receptor gamma (Homo sapiens) (P62508 whole entry, looked up, the tested form may be a part): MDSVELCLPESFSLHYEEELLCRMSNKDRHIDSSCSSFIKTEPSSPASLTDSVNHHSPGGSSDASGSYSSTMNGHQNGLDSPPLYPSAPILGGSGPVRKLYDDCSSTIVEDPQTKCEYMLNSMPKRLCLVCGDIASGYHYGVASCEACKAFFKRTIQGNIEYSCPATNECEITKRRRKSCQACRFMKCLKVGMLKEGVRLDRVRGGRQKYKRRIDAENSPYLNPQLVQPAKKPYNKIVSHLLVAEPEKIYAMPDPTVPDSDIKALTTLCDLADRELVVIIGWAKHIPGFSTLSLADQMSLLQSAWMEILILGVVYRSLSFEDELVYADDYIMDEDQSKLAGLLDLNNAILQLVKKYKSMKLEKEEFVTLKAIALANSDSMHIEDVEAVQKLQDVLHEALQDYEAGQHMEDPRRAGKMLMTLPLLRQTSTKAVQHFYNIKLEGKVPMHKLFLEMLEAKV
Sequence of Steroid hormone receptor ERR1 (Homo sapiens) (P11474 whole entry, looked up, the tested form may be a part): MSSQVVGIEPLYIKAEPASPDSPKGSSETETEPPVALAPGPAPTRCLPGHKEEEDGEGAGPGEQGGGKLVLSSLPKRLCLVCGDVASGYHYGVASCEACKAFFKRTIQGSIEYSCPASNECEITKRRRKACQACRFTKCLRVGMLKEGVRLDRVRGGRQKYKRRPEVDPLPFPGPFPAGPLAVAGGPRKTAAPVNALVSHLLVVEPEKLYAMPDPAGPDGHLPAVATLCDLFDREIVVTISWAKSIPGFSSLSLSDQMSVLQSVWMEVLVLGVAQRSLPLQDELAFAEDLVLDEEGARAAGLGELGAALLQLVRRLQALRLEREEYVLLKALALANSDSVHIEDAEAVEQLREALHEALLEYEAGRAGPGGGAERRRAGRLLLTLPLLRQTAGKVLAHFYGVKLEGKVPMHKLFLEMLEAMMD
Sequence of Hepatocyte nuclear factor 4-alpha (Homo sapiens) (P41235 whole entry, looked up, the tested form may be a part): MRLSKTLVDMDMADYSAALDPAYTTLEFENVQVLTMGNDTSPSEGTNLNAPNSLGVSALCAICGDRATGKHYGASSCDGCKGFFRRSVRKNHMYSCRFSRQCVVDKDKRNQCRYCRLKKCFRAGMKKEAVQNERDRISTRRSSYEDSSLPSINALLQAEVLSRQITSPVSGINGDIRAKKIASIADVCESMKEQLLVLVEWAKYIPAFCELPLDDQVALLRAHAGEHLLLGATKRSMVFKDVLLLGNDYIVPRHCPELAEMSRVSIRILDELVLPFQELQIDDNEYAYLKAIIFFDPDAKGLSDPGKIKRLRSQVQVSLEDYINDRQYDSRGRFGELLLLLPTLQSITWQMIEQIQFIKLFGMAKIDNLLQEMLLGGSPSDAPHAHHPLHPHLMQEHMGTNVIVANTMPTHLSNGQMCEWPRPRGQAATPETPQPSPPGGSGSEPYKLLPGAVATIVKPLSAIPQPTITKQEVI
Sequence of Nuclear respiratory factor 1 (Homo sapiens) (Q16656 whole entry, looked up): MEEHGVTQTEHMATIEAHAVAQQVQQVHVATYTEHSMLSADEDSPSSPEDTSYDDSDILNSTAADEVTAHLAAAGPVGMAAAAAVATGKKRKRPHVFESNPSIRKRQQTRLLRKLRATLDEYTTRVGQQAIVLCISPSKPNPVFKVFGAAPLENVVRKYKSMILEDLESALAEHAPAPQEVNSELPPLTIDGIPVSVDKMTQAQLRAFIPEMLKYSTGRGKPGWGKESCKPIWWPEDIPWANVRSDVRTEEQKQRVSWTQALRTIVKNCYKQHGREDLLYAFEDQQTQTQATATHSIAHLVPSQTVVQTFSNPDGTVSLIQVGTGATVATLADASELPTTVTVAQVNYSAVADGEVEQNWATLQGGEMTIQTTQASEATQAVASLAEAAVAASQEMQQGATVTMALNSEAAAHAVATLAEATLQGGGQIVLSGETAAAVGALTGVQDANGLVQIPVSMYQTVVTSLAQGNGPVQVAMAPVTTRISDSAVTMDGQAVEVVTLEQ
Sequence of Transcriptional activator Myb (Homo sapiens) (P10242 whole entry, looked up): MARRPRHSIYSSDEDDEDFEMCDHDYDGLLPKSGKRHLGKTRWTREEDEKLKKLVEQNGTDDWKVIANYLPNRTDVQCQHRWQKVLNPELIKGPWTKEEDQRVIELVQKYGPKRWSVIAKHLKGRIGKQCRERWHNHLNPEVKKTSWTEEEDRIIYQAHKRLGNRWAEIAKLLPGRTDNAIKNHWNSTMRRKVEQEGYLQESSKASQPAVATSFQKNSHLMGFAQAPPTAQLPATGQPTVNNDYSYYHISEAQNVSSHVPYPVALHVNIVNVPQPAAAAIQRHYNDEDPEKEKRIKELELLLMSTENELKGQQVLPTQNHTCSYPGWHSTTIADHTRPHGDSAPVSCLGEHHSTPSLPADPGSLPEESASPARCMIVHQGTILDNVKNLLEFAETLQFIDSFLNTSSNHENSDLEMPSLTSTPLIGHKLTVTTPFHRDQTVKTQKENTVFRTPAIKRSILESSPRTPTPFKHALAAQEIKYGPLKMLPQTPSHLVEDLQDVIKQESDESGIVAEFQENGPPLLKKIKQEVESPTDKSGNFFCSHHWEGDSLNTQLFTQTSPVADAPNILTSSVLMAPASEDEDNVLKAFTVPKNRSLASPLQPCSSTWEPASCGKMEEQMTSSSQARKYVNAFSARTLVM
Sequence of X-box-binding protein 1 (Homo sapiens) (P17861 whole entry, looked up): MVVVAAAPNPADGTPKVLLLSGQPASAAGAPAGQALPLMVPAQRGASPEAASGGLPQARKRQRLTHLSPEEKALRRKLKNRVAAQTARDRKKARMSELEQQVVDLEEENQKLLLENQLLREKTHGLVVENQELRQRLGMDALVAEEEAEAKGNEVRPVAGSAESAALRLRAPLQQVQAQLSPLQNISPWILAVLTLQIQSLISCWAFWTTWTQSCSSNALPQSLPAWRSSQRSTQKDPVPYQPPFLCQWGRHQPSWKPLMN

Broadly, the AC50 is the concentration giving half of the maximal activity seen. On to `CC(C)(C)c1cc([N+](=O)[O-])cc(C(C)(C)C)c1O`, for which the outcome in assay [1], in [2], in assay [3], in [5], in assay [6] and in assay [7] was inactive. The outcome in [8], in assay [9], in assay [10], in [11], in assay [12] and in assay [13] was inactive. In addition, the AC50 in assay [4] was 4.78 µM (active).
For `O=[N+]([O-])c1c2ccccc2cc2ccccc12`, the result in assay [1], in [3], in [4], in assay [6], in assay [8] and in assay [9] was inactive. Besides, the result in assay [14], in assay [15], in [10], in assay [11], in [12] and in [13] was inactive. Further, the AC50 in assay [2] is 5.59 µM (active).
`C=CCN=C=S`: the result in [1], in assay [2], in [3], in assay [4], in [5] and in assay [16] was inactive. Moreover, the molecule was called inactive in assay [15], in assay [10], in assay [11], in [12] and in [13].
For `O=C(Cl)OCCOCCOC(=O)Cl`, the outcome in assay [1], in assay [2], in assay [3], in assay [4], in assay [17] and in [5] was inactive. For the same molecule, the result in assay [8], in assay [18], in [15], in [10], in assay [11] and in [12] was inactive. For the same molecule, the outcome in assay [13] was inactive.
For the molecule `O=C(O)COc1ccc(Cl)cc1`, the result in assay [1], in [2], in [3], in assay [4], in assay [5] and in [16] was inactive. Also, the molecule was classed as inactive in assay [6], in assay [19], in [8], in assay [9], in assay [14] and in assay [15]. Further, the call in [10], in assay [11], in [12] and in [13] was inactive.

Source of the values: PubChem BioAssay (EPA / NIEHS).
